Source: PubChem
BaF3 tox: parental Ba/F3 cell viability inhibition, counter-screen for JAK2V617F inhibitor project, murine pro-B, CellTiter-Glo luminescence | CellTiter-Glo ATP luminescence | inhibition, % at 5.6 µM | hit rate 1.1% among 220,000 | AID 1486, 2009;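 active = inhibition above a per-campaign cutoff, the mean inhibition of all tested compounds plus 3 SD, cut at about 27% in these data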;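 also: 0% = DMSO wells and 100% = JAK Inhibitor I control wells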
APP 5UTR inh: inhibitors of APP translation via 5'UTR reporter, primary screen, APP 5'UTR luciferase, SH-SY5Y cells. hit rate 0.82% among 190,000. AID 1285, 2008. SH-SY5Y APP 5'UTR-luciferase reporter, luminescence. inhibition, % at 2 µM;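 active = inhibition above a set limit, derived from the sample mean plus 3 SD, cut at about 45% in these data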
aSyn UTR inh: MLPCN primary screen, SNCA 5' untranslated region. alpha-synuclein 5'UTR reporter, inhibitor activity. inhibition, % (tested at 7.5 µM). hit rate 0.82% among 300,000. AID 1813, 2009; in the data active = inhibition above about 60%;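 also: H4 neuroglioblastoma cells stably carrying SNCA 5'UTR luciferase fusion; 0% = DMSO wells and 100% = positive control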
Ba/F3 V617F tox: reduced viability of JAK2V617F-dependent Ba/F3 cells, primary screen, JAK2V617F inhibitor project, cell-based, Ba/F3 EpoR-JAK2V617F, luminescence | ATP luminescence | inhibition, % at 5.6 µM | hit rate 1.1% among 220,000;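 active = inhibition above the campaign mean plus 3 SD over all tested compounds, cut at about 24% in these data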;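 also: cytokine-independent growth of Ba/F3 cells driven by EpoR plus mutant JAK2; 0% = DMSO-treated cells and 100% = JAK inhibitor I control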
KLF5 inhibitor: KLF5 expression inhibitors, primary screen, DLD-1 cells, luminescence; inhibition, % at 5 µM; AID 1700, 2009; hit rate 0.23% among 290,000; DLD-1 KLF5 promoter-luciferase reporter;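 active = inhibition above a per-plate limit of that plate's mean compound inhibition plus 3 SD, cut at about 60% in these data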;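 also: 0% = DMSO wells and 100% = LY294002 at 200 µM; higher means less KLF5 promoter-driven luciferase light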
IEC-6 cytotox: cytotoxicity in IEC-6 intestinal epithelial cells, primary screen, cytotoxicity control for KLF5 inhibitor project, cell-based, luminescence; IEC-6 cytotoxicity, luminescence viability; inhibition, % at 5 µM; hit rate 0.78% among 290,000;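 also: 0% = plate median of test compound wells and 100% = cytotoxic reference compound wells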
IEC-6 tox confirm: cytotoxic compounds in IEC-6 epithelial cells, confirmation, cytotoxicity control, cell-based, luminescence | shares compounds with IEC-6 cytotox | IEC-6 rat intestinal epithelial viability | inhibition, % at 5 µM | hit rate 63% among 1,900 | AID 1907, 2009;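 also: 0% = vehicle and 100% = reference cytotoxic drug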
An asterisk follows results filed as active. Compounds with a hit are over-represented: about 2.2% of the library has one in this group of screens. Rule as the data show it, unless noted: active = inhibition above about 22%; inactive = the rest.

COc1ccc(OCC(=O)Nc2nccs2)cc1 was read as BaF3 tox 8, APP 5UTR inh -104, aSyn UTR inh 16, Ba/F3 V617F tox -3, KLF5 inhibitor -63 and IEC-6 cytotox -7.
For CCCCCCCCCn1c2c(c(=N)c3c1CCC3)CCC2 the results were BaF3 tox 91*, APP 5UTR inh 18, aSyn UTR inh 86*, Ba/F3 V617F tox 98*, KLF5 inhibitor 52, IEC-6 cytotox 44* and IEC-6 tox confirm 50*.
`COc1cccc(OCc2cc(/C=N/Nc3ccc(C(=O)O)cc3)ccc2OC)c1` gave BaF3 tox -3, aSyn UTR inh -92, Ba/F3 V617F tox 9, KLF5 inhibitor 17, IEC-6 cytotox 28* and IEC-6 tox confirm 55*.
Screening Cc1ccc2c(CN(C)Cc3cccc(F)c3)cc(=O)oc2c1C returned aSyn UTR inh -14, KLF5 inhibitor -28, IEC-6 cytotox 41* and IEC-6 tox confirm 24*.
CCS(=O)(=O)N1N=C(c2cccc(NS(C)(=O)=O)c2)CC1c1ccccc1 (configuration not stated) was read as BaF3 tox 4, APP 5UTR inh 25, aSyn UTR inh -4, Ba/F3 V617F tox 0, KLF5 inhibitor -19 and IEC-6 cytotox 4.
`CCCCNCCOCCOc1ccc(C)cc1[N+](=O)[O-]` gave BaF3 tox 8, APP 5UTR inh -1, aSyn UTR inh 10, Ba/F3 V617F tox 1, KLF5 inhibitor 3 and IEC-6 cytotox -4.
COc1ccc(CNC(=O)C2CC(c3ccccc3C(F)(F)F)=NO2)cc1 (configuration not stated) was read as aSyn UTR inh 10.
O=C(Nc1nc(-c2ccccn2)cs1)c1ccco1 was read as BaF3 tox 9, APP 5UTR inh 32, aSyn UTR inh 42, Ba/F3 V617F tox 1, KLF5 inhibitor -31, IEC-6 cytotox 26* and IEC-6 tox confirm 28*.
For c1cnc2c(c1)ccc1cccnc12 the results were BaF3 tox 4, APP 5UTR inh 32, aSyn UTR inh 85*, Ba/F3 V617F tox 7, KLF5 inhibitor 47, IEC-6 cytotox 70* and IEC-6 tox confirm 80*.
For COc1ccc(-n2ncc3c2CC(C)(C)CC3NC(=O)c2ccoc2C)cc1 (configuration not stated) the results were aSyn UTR inh 1, KLF5 inhibitor -41 and IEC-6 cytotox -2.
`Oc1ccccc1OCC(O)c1ccccc1` (configuration not stated) gave aSyn UTR inh -14, KLF5 inhibitor -2 and IEC-6 cytotox 8.
Screening COc1cccc(/C=N/Nc2snc(SC)c2C#N)c1O returned BaF3 tox 11, APP 5UTR inh -60, aSyn UTR inh -157, Ba/F3 V617F tox 5, KLF5 inhibitor -83 and IEC-6 cytotox 7.
Screening O=C(Nc1ccc(N2CCN(C(=O)c3ccccc3)CC2)cc1)c1ccc2c(c1)OCO2 returned BaF3 tox 70*, APP 5UTR inh -2, aSyn UTR inh 36, Ba/F3 V617F tox 72*, KLF5 inhibitor 59, IEC-6 cytotox 26* and IEC-6 tox confirm 22.
Screening COc1cc2ncnc(NCc3ccccc3F)c2cc1OC returned aSyn UTR inh 5, KLF5 inhibitor 0, IEC-6 cytotox 28* and IEC-6 tox confirm 33*.
For CC(C)=C1SC(N2CCCCC2)=NC1=O the results were BaF3 tox 7, APP 5UTR inh -12, aSyn UTR inh -9, Ba/F3 V617F tox 4, KLF5 inhibitor -25 and IEC-6 cytotox -4.
For COc1cc(/C=N/NC(=O)Cc2ccc(Br)cc2)cc(OC)c1O the results were BaF3 tox -1, APP 5UTR inh -12, aSyn UTR inh 2, Ba/F3 V617F tox -5, KLF5 inhibitor -9 and IEC-6 cytotox -2.
